Measurements reported in article PMC8769072, “Proteome‐scale mapping of binding sites in the unstructured regions of the human proteome” (Molecular Systems Biology, 2022).

molecular target: USP7 53-206, Q93009
Sequence (Q93009 53-206): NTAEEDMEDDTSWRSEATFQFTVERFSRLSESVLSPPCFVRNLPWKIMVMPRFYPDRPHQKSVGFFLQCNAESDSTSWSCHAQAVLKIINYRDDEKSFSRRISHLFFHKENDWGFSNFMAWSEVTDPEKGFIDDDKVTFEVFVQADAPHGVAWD

Selected by phage display, active:
MDTEPNPGTSSVSTTT [PHC3, Q8NDX5] confidence 2
SLQNQQNAHTSRMLQV [GPR179, Q6PRD1] confidence 2
EHAEIARWGQTLPTTS [SPTBN4, Q9H254] confidence 2
PGSNSTGSEVASMSSQ [ISL1, P61371] confidence 3
SFGINVATPGSSTTTG [POM121, Q96HA1] confidence 3
SGSVQTSSPPQLETVR [ARAP2, Q8WZ64] confidence 2
GPSSSTTTTTTTTEQP [MAP3K1, Q13233] confidence 3
MSVSSISSAGSSVASA [MARK1, Q9P0L2] confidence 3
SSSSSLSSASSSSTVV [ING3, Q9NXR8] confidence 2
MPSSSHGSMGGYNHSV [SS18, Q15532] confidence 2
TVPSHSSHATAVTTSN [SAP130, Q9H0E3] confidence 4
SSSAASTSSSSSAVAS [TRIP12, Q14669] confidence 2
QSHLATAGSTSSHSLQ [ESR1, P03372] confidence 3
GISDGPSVSALTNGFD [PARN, O95453] confidence 3
LAGPSLSSSSFSPSSS [ZFP36, P26651] confidence 2
LPSTSGSEGVPFRTVS [EPHA2, P29317] confidence 2
SGMVTNSVPTASSSVL [SALL1, Q9NSC2] confidence 4
MPIVMARDLEETASSS [TTLL5, Q6EMB2] confidence 3
SSSSPSPPPLSAISSV [PRDM2, Q13029] confidence 2
VALEHERAAAAGSSSS [ABHD12, Q8N2K0] confidence 3
SASSSASSSASSSSVV [MEX3B, Q6ZN04] confidence 4
SAMSVPGMSTGTVLGA [ARNTL2, Q8WYA1] confidence 2
TVITSVSSASSSSTVL [KLF12, Q9Y4X4] confidence 4
AASTSVTAGWGDVASS [HIPK2, Q9H2X6] confidence 2
TVDANGVVSLVGGPSV [SCN1A, P35498] confidence 3
STMPESPSSSTTATTT [SP4, Q02446] confidence 3
DVPSVSDHSQQVVDSG [KAT6A, Q92794] confidence 3
VSAPGRSIEASVDVPA [AHNAK2, Q8IVF2] confidence 2
HVSNDASSSVAESSSP [KIAA0408, Q6ZU52] confidence 3
ALSDSPSNSSYVETPR [TUBGCP5, Q96RT8] confidence 3
AYEGPSTSVVPTPDEG [MAGEE1, Q9HCI5] confidence 4
TDSIHSAHSSHSLSRD [UNC13B, O14795] confidence 2
DRASSSSGTIVQEAYG [SYNE2, Q8WXH0] confidence 2
VPANGEMSSSHSAQSM [TP73, O15350] confidence 3
AMPAPTPSSSPVPTLS [NXF1, Q9UBU9] confidence 2
DASSQTRMVHASASTS [BSN, Q9UPA5] confidence 3
PLTASSEQTAASSSSS [WBP1, Q96G27] confidence 2
ASSSSPSLSGTSYSFS [IPCEF1, Q8WWN9] confidence 4
SQVTGMSLQIPSSSTG [MAMLD1, Q13495] confidence 3
PVQSPLATAASASTSV [PROSER1, Q86XN7] confidence 3
GSSGSQEQLVSIASSS [PER3, P56645] confidence 3
SIAQPSTSSLHSHSSL [TCF7L2, Q9NQB0] confidence 3
SSVPTTINTIGTSTST [SAMD4A, Q9UPU9] confidence 2
ASGSSVPSSPVSESVL [GRM1, Q13255] confidence 4
QGELLEAPSSSSAPLP [RNF135, Q8IUD6] confidence 2
ASSSLTVTDSTLWSQS [MAGEA8, P43361] confidence 3

molecular target: VASP 1-114, P50552
Sequence (P50552 1-114): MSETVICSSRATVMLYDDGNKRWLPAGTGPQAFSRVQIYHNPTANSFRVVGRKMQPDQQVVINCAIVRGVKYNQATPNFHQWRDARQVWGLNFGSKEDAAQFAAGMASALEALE

Selected by phage display, active:
PAKIETDYWPAPPSLA [DMTN, Q08495] confidence 2
SMADFPPPEEAFFSVA [KIAA1522, Q9P206] confidence 2
FPPPPPETELPLPPIE [RAPH1, Q70E73] confidence 3
DFPPPPPDLEQLRLTD [VCL, P18206] confidence 2
LVPPALDLSWIWPAPP [C1orf159, Q96HA4] confidence 3
IPSEEWPNPPTLQEAG [FAF2, Q96CS3] confidence 4
FPPPPLPDSAIFLPPS [INPPL1, O15357] confidence 3
EAFPPPPHFSFPAPLS [SBNO2, Q9Y2G9] confidence 2
FPAPPSHWLFGHIQEL [CYP4A11, Q02928] confidence 2
LLNFPPPLPALYELWE [LBR, Q14739] confidence 2
GDLQTWFFPPPPAGSV [TEX44, Q53QW1] confidence 2
LWPDPPHFLYWSGFLG [PAX1, P15863] confidence 2
MAWPKLPAPWLLLATW [ILDR1, Q86SU0] confidence 2
VYSMDDFPPPPPHTVA [SHROOM3, Q8TF72] confidence 4
DVVLQSFPPLPSAEIL [KIF23, Q02241] confidence 2
WPDPPDLPTVDPISSS [MRPL43, Q8N983] confidence 4
